Screens (PubChem BioAssay)
CYP2C9 act – increases human cytochrome P450 2C9 activity; AID 1024; activation factor at 5 µM; recombinant CYP2C9, luciferin-H conversion, luminescence; hits give high values; factor 1 = untreated enzyme, 0 = blocked; P11712; hit rate 1.4% among 96,000;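 active = activation factor of 2 or more for CYP2C9 at a 5 µM dose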;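 note: 0 = sulfaphenazole-blocked wells and 1 = vehicle-only wells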
CYP2C19 act – cytochrome P450 2C19 (human) activation; activation factor at 5 µM; AID 1025; recombinant CYP2C19, luciferin-H EGE luminescence; hits give high values; 0 = fully inhibited enzyme, 1 = untreated enzyme; 96,000 tested, under 10 active;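 active = activation factor of at least 2 at 5 µM in the primary screen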;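 note: 0 = wells with 2.5 mM tranylcypromine and 1 = vehicle-only wells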
Target sequence (P33261 whole entry, looked up): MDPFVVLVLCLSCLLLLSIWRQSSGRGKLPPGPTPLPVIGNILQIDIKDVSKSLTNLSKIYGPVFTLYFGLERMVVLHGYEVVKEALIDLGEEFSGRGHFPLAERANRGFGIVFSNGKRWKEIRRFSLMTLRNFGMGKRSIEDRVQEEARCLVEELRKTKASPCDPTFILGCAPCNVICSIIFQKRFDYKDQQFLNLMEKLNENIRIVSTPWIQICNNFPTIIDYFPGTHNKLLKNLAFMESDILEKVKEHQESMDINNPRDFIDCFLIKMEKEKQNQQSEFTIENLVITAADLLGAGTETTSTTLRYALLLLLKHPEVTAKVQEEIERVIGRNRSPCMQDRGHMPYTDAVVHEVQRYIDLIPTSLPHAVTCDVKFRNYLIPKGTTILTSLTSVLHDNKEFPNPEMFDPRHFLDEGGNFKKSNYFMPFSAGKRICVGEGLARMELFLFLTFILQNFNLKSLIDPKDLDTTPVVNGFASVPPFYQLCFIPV
CYP2C19 inh – blocks human cytochrome P450 2C19; hit rate 21% among 96,000; inhibition, % at 5 µM; AID 778; CYP2C19 Supersomes, luciferin-H EGE luminescence, 30 min;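 active = CYP2C19 inhibition above a set limit at 5 µM in the primary screen, cut at about 50% in these data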;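 note: plate controls were negative control wells for no effect and 2.5 mM tranylcypromine positive control for full effect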
sEH activator – soluble epoxide hydrolase (human) activation; activation, % at 2 µM; hit rate 0.04% among 91,000; AID 717; purified human sEH enzymatic activity, activator screen; in the data active = activation above about 37%
sEH inhibitor – blocks human soluble epoxide hydrolase activity | P34913 | recombinant human sEH enzymatic activity assay | inhibition, % at 2 µM | hit rate 0.34% among 91,000; in the data active = inhibition above about 80%
CYP2C9 inh – blocks human cytochrome P450 2C9 | P11712 | CYP2C9 Supersomes, luciferin-H conversion, luminescence | inhibition, % at 5 µM | hit rate 20% among 96,000 | AID 777;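 active = blocking of liver enzyme CYP2C9 beyond about 50% at 5 µM, limit read from the data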
Numbers without * were called inactive; / = no result shown. In the library only some 27% were active in any assay of this set; here they are far more common.

SMILES | CYP2C9 act | CYP2C19 act | CYP2C19 inh | sEH activator | sEH inhibitor | CYP2C9 inh
N#CN=C1CCCCCN1CC(N)=O | 1 | 1 | 2 | -5 | 4 | -2
CCOC(=O)c1sc(NC(=O)c2cc(-c3ccccc3C)nc3ccccc23)c(C#N)c1C | 0.5 | 1 | 4 | -4 | 7 | 55*
CCN(CC)S(=O)(=O)c1ccc(NC(=O)Cn2cnc3ccccc3c2=O)cc1 | 0.3 | 0.6 | 44 | -18 | 18 | 67*
CCCn1c(N)c(C(=O)CSc2nnc(Cc3ccccc3)o2)c(=O)n(C)c1=O | / | / | / | -10 | 13 | /
O=C(Nc1nc(-c2ccccc2)cs1)c1cccs1 | 0.7 | 0.8 | 15 | / | / | 34
O=C(CN(C1CCCCC1)S(=O)(=O)c1ccc(Cl)cc1)NCCCO | 0.7 | 0.4 | 60* | / | / | 31
CC(=O)N(C)c1ccc(NC(=O)/C=C/c2ccccc2Cl)cc1 | 0.7 | 0.6 | 40 | -70 | 69 | 30
COc1ccc2[nH]c3ccccc3c2c1 | 1 | 0.5 | 55* | / | / | 3
CCn1nc(NS(=O)(=O)c2ccccc2)c2cc3cccc(C)c3nc21 | 0.2 | 0.9 | 9 | 17 | -14 | 79*
CCOc1ccccc1CNC(=O)CCNC(=O)Cn1ccc2ccccc2c1=O | 0.8 | 0.8 | 15 | 3 | -2 | 24
COc1cccc(-c2nc3ccccc3c(=O)o2)c1 | 0.8 | 0.9 | 8 | 7 | -10 | 20
O=c1cc(C(F)(F)C(F)F)oc2ccccc12 | 0.9 | 1.2 | -19 | 6 | -6 | 11
N#Cc1ncc(C(F)(F)F)cc1Sc1ccc(N)cc1 | 0.2 | 0 | 96* | 9 | -10 | 81*
CCOC(=O)C1=C(c2ccccc2)Nc2ncnn2C1c1cccc(OC)c1OC (configuration not stated) | 0.6 | 0.6 | 44 | -3 | 3 | 40
CC(=O)C1=C(C)NC(SCC(=O)c2ccc(-c3ccccc3)cc2)=C(C#N)C1c1cccnc1 (configuration not stated) | 0.1 | 0 | 96* | -47 | 47 | 86*
O=C(Cn1c(=O)oc2ccccc21)NC(=O)NCc1ccco1 | 0.7 | 0.3 | 65* | -3 | 4 | 29
Cc1cccc(C2Nc3ccccc3C(=O)N2CCc2ccccc2)n1 (configuration not stated) | 0.4 | 0.4 | 61* | 5 | -6 | 61*
CCOC(=O)N1CCN(c2c(N3CCOCC3)c(=O)c2=O)CC1 | 0.9 | 1 | -1 | / | / | 7
Cc1ccc2cc(CN(Cc3ccc4c(c3)OCO4)Cc3nnnn3Cc3ccco3)c(=O)[nH]c2c1 | 0.2 | 0.2 | 80* | 25 | -24 | 84*
CCOc1ccccc1C1C2C(=O)N(c3ccccc3)C(=O)C2ON1c1ccccc1 (configuration not stated) | 0.5 | 0.8 | 21 | 18 | -19 | 51*
COC(=O)c1ccc(-n2c(C)cc(/C=N/n3cnnc3)c2C)cc1 | 0.6 | 0.5 | 48 | / | / | 38
O=C(c1ccc(S(=O)(=O)N2CCC(c3nc4ccccc4s3)CC2)cc1)N1CCCCC1 | / | / | / | -4 | 3 | /
Cn1c(=O)n(C)c2cc(C(=O)c3ccccc3)ccc21 | 1 | 0.9 | 8 | / | / | 2
C=CCn1c(O)c(C=Nc2ccc(Cc3ccncc3)cc2)c(=O)[nH]c1=S | 0.2 | 0.1 | 88* | 0 | -2 | 83*
Cc1ccnc(NS(=O)(=O)c2ccc(NC(=O)C3CCCO3)cc2)n1 (configuration not stated) | 1 | 1 | 0 | / | / | 1
SMILES | CYP2C9 act | CYP2C19 act | CYP2C19 inh | sEH activator | sEH inhibitor | CYP2C9 inh
O=C1C2C3CCCC3=C3CCCC3C2C(=O)N1c1ccc(Cl)cc1 (configuration not stated) | 0.5 | 0.2 | 75* | -3 | 1 | 54*
COc1cccc(C(=O)Nc2ccc(C(=O)O)cc2)c1 | 1 | 0.7 | 29 | -14 | 13 | 0
CCn1c(SCC(=O)NCc2ccc3c(c2)OCO3)nnc1-c1cccs1 | 0.2 | 1 | 4 | -8 | 10 | 77*
Cc1cccc(NC(=O)C2CCCN(S(=O)(=O)c3cccc4cccnc34)C2)c1 (configuration not stated) | 1.1 | 0.2 | 81* | / | / | -11
O=C(Cn1nnc(-c2ccccc2)n1)N1CCN(S(=O)(=O)c2ccc(Cl)cc2)CC1 | 1.1 | 1.2 | -17 | -13 | 12 | -10
CCCC(C)NC(=O)c1ccc2[nH]c3c(c2c1)CC(C)CC3 (configuration not stated) | 0.5 | 1 | 1 | 14 | -14 | 51*
Cc1ccc2cc(CN(Cc3ccco3)C(=O)NCc3ccccc3)c(=O)[nH]c2c1C | 0.6 | 0.8 | 22 | -53 | 54 | 37
COc1ccc(CNC(=O)C2CCCN2S(=O)(=O)c2ccc(C)cc2)cc1 (configuration not stated) | 0.9 | 0.2 | 80* | -14 | 14 | 14
N#Cc1c(SCc2ccccc2)sc(C(=O)c2ccccc2)c1N | 0.8 | 0.9 | 7 | -7 | 5 | 24
Cc1sc(NC(=O)c2ccccc2)c(C(=O)NC(C)C)c1C | 0.5 | 0.9 | 5 | -3 | 2 | 53*
CC(=O)c1cccc(NC(=O)C2CCCN2S(=O)(=O)c2cccc3cccnc23)c1 (configuration not stated) | 0.1 | 0.4 | 56* | 1 | -2 | 92*
CCCCCN(C(=O)NC(=O)Nn1cnnc1)S(C)(=O)=O | 1.1 | 1 | -3 | -4 | 5 | -8
CCCCCCNC(=O)c1cc(-c2ccco2)nc2ccccc12 | / | / | / | 4 | -2 | /
COc1cccc2cc(C(=O)N3CCN(c4ccccc4F)CC3)c(=O)oc12 | 0.5 | 0.6 | 36 | 10 | -8 | 51*
COc1ccc(-n2ncc(S(=O)(=O)c3ccccc3)c2-c2ccc(Cl)cc2)cc1 | 0.3 | 0.6 | 40 | -8 | 7 | 72*
O=C(CSCc1c(Cl)cccc1Cl)Nc1ccc2c(c1)OCO2 | 0.3 | 0.9 | 12 | -67 | 67 | 75*
O=C1NC2(CCCCC2)C(=O)N1/N=C/c1ccc(O)cc1O | 3.2* | 0.9 | 13 | -9 | 8 | -219
COc1ccc(OC)c(CNn2c(-c3cccc(C)c3)nc3ccccc3c2=O)c1 | 0.2 | 0.1 | 89* | 6 | -7 | 80*
Cc1[nH]n(-c2ccc([N+](=O)[O-])cc2)c(=O)c1N=Nc1nc2ccccc2s1 | / | / | / | 15 | -13 | /
Cc1ccc(S(=O)(=O)C2(C(=O)Nc3ccc4c(c3)OCO4)CC2)cc1 | 0.2 | 0.1 | 87* | / | / | 83*
COc1cc(OC)cc(C(=O)Nc2c(F)cccc2F)c1 | / | / | / | 12 | -6 | /
COc1ccc(S(=O)(=O)N2CCC(C(=O)NC3CC3)CC2)cc1Cl | 1.3 | 0.2 | 78* | -6 | 9 | -34
